Numbering of substitutions follows the chain as printed.
Assays:
Assay in all cases: Spec-seq (native PAGE EMSA with sequencing of bound and unbound); 25 mM Tris-HCl pH 7.4, 150 mM KCl, 5 mM MgCl2, 10% glycerol, 1 mM DTT, 40 ng/uL salmon sperm DNA; 400 nM Cas12a, 480 nM crRNA, 50 nM library, 37 C 1 h; native PAGE at room temperature; high values mean tight binding
Conditions in all cases: protein: recombinant
[1] = target: dAsCas12a S542R (Acidaminococcus sp., UniProt U2UMQ6 1-1307, S542R;D908A;E993A;D1235A)
[2] = target: d-enCas12a (Acidaminococcus sp., UniProt U2UMQ6 1-1307, E174R;S542R;K548R;D908A;E993A;D1235A)
[3] = target: d-enCas12a-Ultra (Acidaminococcus sp., UniProt U2UMQ6 1-1307, E174R;S542R;K548R;M537R;F870L;D908A;E993A;D1235A)
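Also: relative affinity from the bound to unbound sequence frequency ratio in Spec-seq.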

B1: TCAG (dsDNA)
DNA 1: GCTATCTAGTGCTCAGTACGCACTGTCAGAGGAAACTTCTGGCAGGACCAGGTCATGAGATCGGAAGAGCACACGTCTGAACTCCAGTCA
DNA 2: TGACTGGAGTTCAGACGTGTGCTCTTCCGATCTCATGACCTGGTCCTGCCAGAAGTTTCCTCTGACAGTGCGTACTGAGCACTAGATAGC
RNA: AAUUUCUACUCUUGUAGAUAGGAAACUUCUGGCAGGACC
Work on B1 yielded a binding signal [1] of -7.87 lnKA, a binding signal [2] of -5.78 lnKA and a binding signal [3] of -3.45 lnKA.

B2: TGGC (dsDNA)
DNA 1: B1 DNA 1 with C27G, A28G, G29C
DNA 2: B1 DNA 2 with C62G, T63C, G64C
RNA: B1 RNA
Work on B2 yielded a binding signal [1] of -8.19 lnKA, a binding signal [2] of -5.4 lnKA and a binding signal [3] of -3.03 lnKA.

B3: TGCT (dsDNA)
DNA 1: B1 DNA 1 with C27G, A28C, G29T
DNA 2: B1 DNA 2 with C62A, T63G, G64C
RNA: B1 RNA
B3 was tested, and the binding signal [1] was -8.2 lnKA, the binding signal [2] was -4 lnKA and the binding signal [3] was -1.2 lnKA.

B4: AAGC (dsDNA)
DNA 1: B1 DNA 1 with T26A, C27A, A28G, G29C
DNA 2: B1 DNA 2 with C62G, T63C, G64T, A65T
RNA: B1 RNA
In the case of B4, the binding signal [2] is reported as -5.85 lnKA and the binding signal [3] is reported as -3.34 lnKA.

B5: GCGG (dsDNA)
DNA 1: B1 DNA 1 with T26G, A28G
DNA 2: B1 DNA 2 with T63C, A65C
RNA: B1 RNA
Binder B5 has a binding signal [2] of -5.85 lnKA and a binding signal [3] of -3.63 lnKA.

B6: GTAC (dsDNA)
DNA 1: B1 DNA 1 with T26G, C27T, G29C
DNA 2: B1 DNA 2 with C62G, G64A, A65C
RNA: B1 RNA
For B6, the binding signal [2] was -5 lnKA and the binding signal [3] was -1.95 lnKA.

B7: TGAG (dsDNA)
DNA 1: B1 DNA 1 with C27G
DNA 2: B1 DNA 2 with G64C
RNA: B1 RNA
Work on B7 yielded a binding signal [1] of -8.4 lnKA, a binding signal [2] of -5.65 lnKA and a binding signal [3] of -3.4 lnKA.

B8: TCAT (dsDNA)
DNA 1: B1 DNA 1 with G29T
DNA 2: B1 DNA 2 with C62A
RNA: B1 RNA
B8 was tested, and the binding signal [1] was -8.4 lnKA, the binding signal [2] was -5.72 lnKA and the binding signal [3] was -3.42 lnKA.

B9: TGCG (dsDNA)
DNA 1: B1 DNA 1 with C27G, A28C
DNA 2: B1 DNA 2 with T63G, G64C
RNA: B1 RNA
B9 showed a binding signal [1] of -8.2 lnKA, a binding signal [2] of -3.38 lnKA and a binding signal [3] of -0.977 lnKA.

B10: TGGG (dsDNA)
DNA 1: B1 DNA 1 with C27G, A28G
DNA 2: B1 DNA 2 with T63C, G64C
RNA: B1 RNA
Work on B10 yielded a binding signal [1] of -8.57 lnKA, a binding signal [2] of -5.93 lnKA and a binding signal [3] of -3.42 lnKA.

B11: TGAC (dsDNA)
DNA 1: B1 DNA 1 with C27G, G29C
DNA 2: B1 DNA 2 with C62G, G64C
RNA: B1 RNA
In the case of B11, the binding signal [1] is reported as -8.67 lnKA, the binding signal [2] is reported as -5.25 lnKA and the binding signal [3] is reported as -2.74 lnKA.

B12: ACGC (dsDNA)
DNA 1: B1 DNA 1 with T26A, A28G, G29C
DNA 2: B1 DNA 2 with C62G, T63C, A65T
RNA: B1 RNA
In the case of B12, the binding signal [2] is reported as -5.66 lnKA and the binding signal [3] is reported as -3.42 lnKA.

B13: TGAT (dsDNA)
DNA 1: B1 DNA 1 with C27G, G29T
DNA 2: B1 DNA 2 with C62A, G64C
RNA: B1 RNA
For B13, the binding signal [1] was -8.47 lnKA, the binding signal [2] was -5.85 lnKA and the binding signal [3] was -3.37 lnKA.
